The text below walks through data of PubChem BioAssay (NCATS).

Inconclusive results are not listed. A number with no mark means an inactive call. Active and inactive are the calls of the source. The call rests on the fitted dose curve; in most records, active means well fitted inhibition curve with a large enough effect; inconclusive means small, poorly fitted or top-dose-only effect, or effect the other way; inactive means no such curve, though single readings can be large or run the other way.
On the % scale 0 is the no-effect control and ±100 the full control effect; potency means the concentration at half of the fitted maximal effect.

The nature of this assay: Quantitative high throughput screen for delayed death inhibitors of the malarial parasite plastid, 96 hour incubation (AID 488745). Further: nearly all actives have a fitted effect of over 70% in size. The settings on record: Plasmodium falciparum growth; series mostly up to 28.7 µM; activity change, negative = inhibition: at the top concentration. From the text: NIH Molecular Libraries Probe Production Network [MLPCN]
NIH Chemical Genomics Center [NCGC]
Assay Provider: David Fidock and Eric Ekland, Columbia University
The goal of this screen is to discover new antimalarial compounds that act by inhibiting the development of the apicoplast in the malarial parasite Plasmodium falciparum. The biochemical processes that make this organelle essential for erythrocytic stage parasites are not well understood. However, antibiotics such as azithromycin and tetracycline, which target the apicoplast translational machinery, have a potent antimalarial effect.
We have developed a cell-based assay that measures parasite growth based on the expression of an integrated copy of a firefly luciferase reporter. To detect small molecules that cause this 'delayed death' phenotype, erythrocytes infected with the luciferase-expressing parasites were incubated with compounds for either one or two generations, corresponding to 48 and 96 hours, respectively. Compounds that inhibit parasite growth in the second generation, but not the first, should be enriched in antimalarials that target the apicoplast. Growth inhibition is detected by a decrease in luciferase activity
Four microliters of culture medium (RPMI 1640 with 0.5% w/v Albumax (GIBCO), 24 mM sodium bicarbonate and 10 ug/mL gentamycin) were dispensed by a Multi-drop Combi into white solid 1536-well plates (Grenier) and 23 nL compound was added by a pin tool. Four microliters of infected erythrocytes (2% hematocrit, 0.1% parasitemia final concentration) in culture medium were dispensed and the plates incubated for 96 hours at 37 C in 5% CO2. Two microliters of luciferase detection reagent was added and luminescence was detected by a ViewLux (PerkinElmer) reader
For `CC1(C)NC(=O)N(c2ccc([N+](=O)[O-])c(C(F)(F)F)c2)C1=O`, the “activity change, negative = inhibition” value was 18%.

On to `O=c1c(O)c(-c2ccc(O)cc2O)oc2cc(O)cc(O)c12`, for which the “activity change, negative = inhibition” value was 1.4%.

For the molecule `Oc1ccc(-c2nc(-c3ccc(F)cc3)c(-c3ccncc3)[nH]2)cc1`, the “activity change, negative = inhibition” value was -1.06%.

On to `O=C1c2ccccc2-c2n[nH]c3cccc1c23`, for which the Potency is 4.65 µM (active).

With `CC(=O)O[C@H]1C(=O)[C@@]2(C)C([C@H](OC(=O)c3ccccc3)[C@]3(O)C[C@H](OC(=O)[C@H](O)[C@@H](NC(=O)c4ccccc4)c4ccccc4)C(C)=C1C3(C)C)[C@]1(OC(C)=O)CO[C@@H]1C[C@@H]2O` (stereo not given in full), the Potency was 0.117 µM (active).

Take `COc1ccc2cc([C@H](C)C(=O)O)ccc2c1`: the “activity change, negative = inhibition” value is -1.6%.

Regarding `COc1ccccc1N1CCN(CCN(C(=O)C2CCCCC2)c2ccccn2)CC1`, the “activity change, negative = inhibition” value was -24.2%.

As to `O=C(c1ccccc1)c1ccc2n1CCC2C(=O)O` (stereo not given), the “activity change, negative = inhibition” value is 13.5%.

For the molecule `C[C@@H](N)C1CCC(C(=O)Nc2ccncc2)CC1` (stereo not given in full), the “activity change, negative = inhibition” value is -1.87%.

Take `OC(CN1CCN(c2cccc(Cl)c2)CC1)C(c1ccccc1)c1ccccc1` (stereo not given): the “activity change, negative = inhibition” value was -4.51%.

Turning to `NC(=NCc1ccccc1)NC(=O)c1nc(Cl)c(N)nc1N`, the Potency was 2.62 µM (active).

Turning to `Nc1nc(OCc2ccccc2)c2[nH]cnc2n1`, the “activity change, negative = inhibition” value is -1.81%.

Take `Cc1nc2n(c(=O)c1CCN1CCC(c3noc4cc(F)ccc34)CC1)CCCC2`: the “activity change, negative = inhibition” value was 2.1%.

On to `CC(C)c1ccc2c(c1)c(SC(C)(C)C)c(CC(C)(C)C(=O)O)n2Cc1ccc(Cl)cc1`, for which the Potency is 7.38 µM (active).

As to `C[C@H](Cc1ccc(O)c(O)c1)[C@@H](C)Cc1ccc(O)c(O)c1`, the Potency was 13.1 µM (active).

With `O=C(O)c1cccnc1Nc1cccc(C(F)(F)F)c1`, the “activity change, negative = inhibition” value was 8.49%.

Regarding `O=C(NCC1CCCCN1)c1cc(OCC(F)(F)F)ccc1OCC(F)(F)F` (stereo not given), the “activity change, negative = inhibition” value was -0.894%.

For `CN(C)CCCC1(c2ccc(F)cc2)OCc2cc(C#N)ccc21` (stereo not given), the “activity change, negative = inhibition” value was -12.5%.

As to `O=c1c(O)c(-c2cc(O)c(O)c(O)c2)oc2cc(O)cc(O)c12`, the “activity change, negative = inhibition” value was -18.8%.

For `CNC[C@H](O)c1ccc(O)c(O)c1`, the “activity change, negative = inhibition” value was 21.5%.

In the case of `O=C(CCc1ccc(O)cc1)c1c(O)cc(O)cc1O`, the “activity change, negative = inhibition” value was -3.22%.

With `O=c1ccc2ccc(O)c(O)c2o1`, the Potency was 14.7 µM (active).

For the molecule `Cc1cc(O)c2c(c1)C(=O)c1cc(O)cc(O)c1C2=O`, the “activity change, negative = inhibition” value is 18.7%.

As for `O=Nc1c(-c2c(O)[nH]c3cc(Br)ccc23)[nH]c2ccccc12`, the Potency was 4.65 µM (active).

With `NCCCCNCCCN`, the “activity change, negative = inhibition” value was -16.8%.
